Reference: PubChem BioAssay AID1259418 (Broad Institute, 2018)
The campaign covered roughly 3,400 compounds. About 840 (25%) were called active. About 11% were inconclusive and are not listed. The list is a sample of the results. Results with a measured potency or affinity are listed apart. Values without a mark were called inactive.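 How the source made its calls: active means fitted half-maximal concentration of signal decrease at or below twice the sample's top tested concentration; inconclusive means flat curve between -70 and -30 percent, or poor fit; inactive means flat within 30 percent, signal rise, or potency above limit.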

experiment: T. gondii growth inhibition with IFN-gamma, dose response, cell-based, ME49Luc, HeLa, luciferase, 72 h (AID 1259418); settings: T. gondii ME49Luc in IFN-y HeLa, stronger effect = lower value, -100% = high-dose IFN-γ control wells; at 19.5 µM unless noted

Going from `CCOc1ccc(CCNc2nc(-c3ccc(Cl)cc3)nc3ccccc23)cc1OCC` to `COc1ccc(-c2nc(Nc3cccc(Cl)c3)c3ccccc3n2)cc1`, the max activity rises from -12.8% [at 0.35 µM] to 22.1% [at 0.35 µM].

First: COc1ccc(-c2nc(Nc3ccccc3Cl)c3ccccc3n2)cc1
Second: COc1ccccc1-c1nc(Cn2nnc(-c3nc(-c4ccc5c(c4)OCO5)no3)c2C)c(C)o1
The max activity of the first is lower: -9.71% [at 0.35 µM] for the first, 8.21% [at 0.35 µM] for the second.

In the case of `O=C(NCCc1csc(-c2ccccc2)n1)C1CCN(C(=O)Cc2cccs2)CC1`, the max activity is reported as 5.42% [at 0.35 µM].

Compared with `NCCCCCCNS(=O)(=O)c1ccc2c(Cl)cccc2c1`, `Cc1ccc(-c2coc(-c3ccc(NS(=O)(=O)c4cccc(Cl)c4)cc3)n2)c(C)c1` is lower in max activity: 23.8% for the first, -22.9% for the second.

Compared with `COc1ccc(CNC(=O)Nc2ccc(-c3nc(-c4cc(C)ccc4C)co3)cc2)cc1`, `COc1cccc(CNC(=O)Nc2ccc(-c3nc(-c4ccc(C)cc4C)co3)cc2)c1` is higher in max activity: 11.5% for the first, 20.1% for the second.

First: CCCCNC(=O)CC1N=C2c3ccccc3N=C(SCc3ccccc3Cl)N2C1=O (centres undefined)
Second: CCCCNC(=O)CCC1N=C2c3ccccc3N=C(SCC#N)N2C1=O (centres undefined)
The max activity of the first is lower: -10.2% for the first, 51.3% for the second.

First: COc1cccc(CNC(=O)Nc2ccc(-c3nc(-c4ccccc4)co3)cc2)c1
Second: Cc1ccc(-c2coc(-c3ccc(NS(=O)(=O)c4ccc(C(C)C)cc4)cc3)n2)c(C)c1
The max activity of the first is higher: 78.4% for the first, -13.7% for the second.

First: Cc1ccc(-c2coc(-c3ccc(NS(=O)(=O)c4ccc(C(C)(C)C)cc4)cc3)n2)c(C)c1
Second: Cc1ccc(CNc2nc(-c3ccc(Cl)cc3)nc3ccccc23)o1
The max activity of the first is lower: -14.9% for the first, 42.3% for the second.

Compared with `Cc1ccc(C)c(-c2nc(CN3CCc4c(sc5c4CCCC5)C3c3ccccc3)c(C)o2)c1` (centres undefined), `COc1ccccc1CN1CCc2nc(SCc3nc(-c4ccc(C)cc4)oc3C)[nH]c(=O)c2C1` is higher in max activity: 15.8% for the first, 34.1% for the second.

Going from `Cc1oc(-c2ccccc2)nc1Cn1nc2n(Cc3ccc(F)cc3)c(=O)c3nn(C)cc3n2c1=O` to `Clc1ccc(-c2nc(N3CCC(Cc4ccccc4)CC3)c3ccccc3n2)cc1`, the max activity falls from 15.8% to 11.8%.

First: CN1C(=O)CCc2cc(NC(=O)CC3CCCCC3)ccc21
Second: CN1C(=O)CCc2cc(NC(=O)C3CCCC3)ccc21
The max activity of the first is lower: 8.53% for the first, 11.7% for the second.

Compared with `CN1C(=O)c2cc(NC(=O)c3cccc(F)c3)ccc2OC[C@@H]2O[C@@H](CC(=O)NCC3CCCCC3)CC[C@@H]21`, `COc1ccccc1CCC(=O)N1CCC[C@@H]1C(=O)NCCc1csc(-c2ccccc2)n1` is higher in max activity: -24.1% for the first, -10.5% for the second.

Going from `CCN(CC)C(=O)C1Cn2ccnc2C2(CCN(CC(C)C)CC2)O1` (centres undefined) to `CC(C)N1CCC(c2ccnc3c(C(=O)N4CCCN(C)CC4)ncn23)CC1`, the max activity rises from 37.9% to 39%.

First: O=C(Nc1ccc(F)cc1)Nc1ccc(-c2nc(-c3ccccc3)co2)cc1
Second: COc1ccc(OC)c(S(=O)(=O)Nc2ccc(-c3nc(-c4ccc(C)c(C)c4)co3)cc2)c1
The max activity of the first is lower: -15.1% [at 1.35 µM] for the first, 20.8% [at 1.35 µM] for the second.

First: Cc1ccc(NC(=O)N2CCN(Cc3nc(-c4ccccc4C)oc3C)CC2)cc1Cl
Second: O=C1CCc2cc(NC(=O)c3cccnc3)ccc2N1
The max activity of the first is higher: 14% [at 1.35 µM] for the first, 9.01% [at 1.35 µM] for the second.

First: COc1ccc(Cl)cc1S(=O)(=O)Nc1ccc(-c2nc(-c3ccc(C)cc3C)co2)cc1
Second: Cc1ccc(S(=O)(=O)Nc2ccc(-c3nc(-c4ccc(C)cc4C)co3)cc2)cc1
The max activity of the first is lower: 11.6% [at 0.16 µM] for the first, 12.9% [at 0.16 µM] for the second.

Going from `O=C(NCCc1csc(-c2ccccc2)n1)[C@H]1CCCN1C(=O)c1ccc(F)c(F)c1` to `Clc1ccc(-c2nc(N3CCN(C4CCCCC4)CC3)c3ccccc3n2)cc1`, the max activity rises from 13.1% [at 0.16 µM] to 19% [at 0.16 µM].

First: CCc1ccc(NC(=O)N2CCc3nc(-c4ccc(OC)c(OC)c4)sc3C2)cc1
Second: CCCc1ccc(S(=O)(=O)Nc2ccc(-c3nc(-c4ccc(C)cc4C)co3)cc2)cc1
The max activity of the first is higher: 7.81% [at 0.16 µM] for the first, -16.7% [at 0.16 µM] for the second.

Going from `Cc1nc(OCC(=O)Nc2ccccc2Br)c2ccccc2n1` to `Cc1cccc(NC(=O)Nc2ccc(-c3nc(-c4ccccc4)co3)cc2)c1`, the max activity falls from 28.1% [at 0.16 µM] to 16.2% [at 0.16 µM].

First: O=C(Nc1ccc(-c2nc(-c3ccccc3)co2)cc1)Nc1cccc(Cl)c1
Second: O=C(c1cccnc1)N1CCC2(CC1)Nc1ccc(Cl)cc1-n1cccc12
The max activity of the first is higher: 19.9% [at 0.16 µM] for the first, -27.3% [at 0.16 µM] for the second.

Compared with `Cn1nnc2c(NCCSc3c[nH]c4ccccc34)ncnc21`, `Cc1cccc(-c2nc(Cn3nnc(-c4nc(-c5ccc6c(c5)OCO6)no4)c3C)c(C)o2)c1` is lower in max activity: 5.75% [at 0.16 µM] for the first, -10.5% [at 0.16 µM] for the second.

First: CCCCNC(=O)CCC1N=C2c3ccccc3N=C(SCc3cc(=O)n4ccccc4n3)N2C1=O (centres undefined)
Second: Cc1nc(OCC(=O)Nc2cc(Cl)ccc2Cl)c2ccccc2n1
The max activity of the first is higher: 21.9% [at 0.68 µM] for the first, 20.7% [at 0.68 µM] for the second.

Going from `CCc1ccc(-c2noc(-c3nnn(Cc4nc(-c5ccc(C)cc5)oc4C)c3C)n2)cc1` to `Cc1ccc(-c2coc(-c3ccc(NS(=O)(=O)c4ccc(N5CCCC5=O)cc4)cc3)n2)c(C)c1`, the max activity falls from 8.04% [at 0.68 µM] to -11% [at 0.68 µM].

Going from `CCC1CCCCN1S(=O)(=O)c1cc(-c2nc(C)c(C)s2)sc1C` (centres undefined) to `Cc1ccc2c(c1C)-n1cccc1C1(CCN(C(=O)c3cccnc3)CC1)N2`, the max activity falls from 7.15% [at 0.68 µM] to 5.96% [at 0.68 µM].

First: CCCCNC(=O)CCC1N=C2c3ccccc3N=C(SCC(=O)OCC)N2C1=O (centres undefined)
Second: CCCCNC(=O)CCC1N=C2c3ccccc3N=C(SCc3ccc(C)cc3)N2C1=O (centres undefined)
The max activity of the first is lower: -17.8% [at 2.6 µM] for the first, 25.3% [at 2.6 µM] for the second.

Compared with `COc1ccccc1CNC(=O)CCC1N=C2c3ccccc3N=C(SCc3ccc(Cl)cc3)N2C1=O` (centres undefined), `CCCCNC(=O)CCC1N=C2c3ccccc3N=C(SCc3ccccc3F)N2C1=O` (centres undefined) is lower in max activity: 16% [at 2.6 µM] for the first, -6.88% [at 2.6 µM] for the second.

Compared with `Cc1ccc(-c2nc(Cn3nnc(-c4nc(-c5ccc(C)c(C)c5)no4)c3C)c(C)o2)cc1`, `Cc1cccc(-c2nc(Cn3nnc(-c4nc(-c5ccccc5Br)no4)c3C)c(C)o2)c1` is higher in max activity: -11% [at 2.6 µM] for the first, 9.01% [at 2.6 µM] for the second.

First: Cc1ccc(-c2coc(-c3ccc(NS(=O)(=O)c4cccc(Cl)c4C)cc3)n2)c(C)c1
Second: Cc1ccc(NC(=O)Nc2ccc(-c3nc(-c4cc(C)ccc4C)co3)cc2)cc1
The max activity of the first is higher: 16.4% [at 2.6 µM] for the first, 5.44% [at 2.6 µM] for the second.

First: O=C(NC1CC(=O)N(c2ccc(Cl)cc2)C1)C(=O)c1c[nH]c2ccccc12 (centres undefined)
Second: COc1ccc(-c2nc(N3CCC(c4ccccc4)C3)c3ccccc3n2)cc1 (centres undefined)
The max activity of the first is higher: 22.9% [at 2.6 µM] for the first, -14.1% [at 2.6 µM] for the second.

In the case of `Cc1ccc(Cn2c(=O)c3nn(C)cc3n3c(=O)n(Cc4nc(-c5ccc(C)cc5)oc4C)nc23)cc1`, the max activity is reported as 11.5% [at 2.6 µM].

Going from `Cc1ccc(-c2coc(-c3ccc(NC(=O)c4c(F)cccc4F)cc3)n2)cc1` to `COc1ccc(S(=O)(=O)Nc2ccc(-c3nc(-c4ccc(C)cc4C)co3)cc2)cc1`, the max activity rises from 20.4% [at 5 µM] to 26.2% [at 5 µM].

Going from `O=C1CCc2cc(NC(=O)C3CC3)ccc2N1` to `Cc1ccc(S(=O)(=O)N2CCC3(CC2)NCCN=C3NCc2ccc(F)c(Cl)c2)c(C)c1`, the max activity rises from -5.5% [at 5 µM] to 14% [at 5 µM].

Compared with `Cc1ccc(S(=O)(=O)N2CCC3(CC2)NCCN=C3NCc2cccc(F)c2)cc1C`, `Cc1ccc(S(=O)(=O)N2CCC3(CC2)NCCN=C3NCc2ccc(F)cc2)cc1C` is higher in max activity: 6.41% [at 5 µM] for the first, 30.3% [at 5 µM] for the second.

With `COc1ccccc1C#Cc1ccc([C@@H]2[C@H](CO)N3CCCCN(C(=O)C4CCC4)C[C@@H]23)cc1` the max activity was 14.6% [at 5 µM].

Going from `Cc1ccc(-c2nc3c(s2)CN(S(=O)(=O)c2ccc(F)cc2)CC3)cc1` to `Cc1nc(N2CCCC2)nc2c1CCN(S(=O)(=O)c1ccccc1)CC2`, the max activity rises from 8.68% [at 10 µM] to 10.7% [at 10 µM].

Going from `CCc1nc(OCC(=O)Nc2ccc(C(C)C)cc2)c2ccccc2n1` to `CC1CCN(c2nc(-c3ccc(Cl)cc3)nc3ccccc23)CC1`, the max activity falls from 25.6% [at 10 µM] to 5% [at 10 µM].

Compared with `CN(C)c1cccc(C(=O)N2CCC3(CC2)Nc2ccc(Cl)cc2-n2cccc23)c1`, `CCOc1ccc(N2CC(NC(=O)C(=O)c3c[nH]c4ccccc34)CC2=O)cc1` (centres undefined) is higher in max activity: -25.9% [at 10 µM] for the first, 10.2% [at 10 µM] for the second.

Going from `O=C(Nc1ccc(-c2nc(-c3ccccc3)co2)cc1)Nc1ccc(Br)cc1F` to `Cc1nc(CCNC(=O)[C@H]2CCCN2S(=O)(=O)c2cnn(C(F)F)c2C)cs1`, the max activity falls from 58.9% [at 10 µM] to 13.7% [at 10 µM].

`COc1ccccc1C#Cc1ccc([C@H]2[C@@H](CO)N3CCCCN(C(=O)C4CCC4)C[C@H]23)cc1` gave a max activity of -7.46% [at 0.08 µM].
